Laboratory results reported in PubChem BioAssay AID624260 (Broad Institute, 2012).
Among all 44,000 compounds or so, about 30 (0.07%) were called active. Inconclusive results (about 1%) are left out. This is one part of a sample in which actives are shown more often than they occur. Rule as the data show it: active = inhibition above about 54% (passing the limit was not always enough); inconclusive = no clear call, values can overlap the other calls.

Molecular target: Histone-lysine N-methyltransferase NSD2 (Homo sapiens) (UniProt O96028)
Test: NSD2 histone methyltransferase activity blockers – biochemical, plate reader, single point, primary screen (AID 624260);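 also: inhibitors reduce the monomethyl H3K36 fluorescence signal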
Conditions: NSD2-SET H3K36me1 DELFIA fluorescence, at 12.5 µM, hits give high values

Sequence of Histone-lysine N-methyltransferase NSD2 (Homo sapiens) (O96028 whole entry, looked up): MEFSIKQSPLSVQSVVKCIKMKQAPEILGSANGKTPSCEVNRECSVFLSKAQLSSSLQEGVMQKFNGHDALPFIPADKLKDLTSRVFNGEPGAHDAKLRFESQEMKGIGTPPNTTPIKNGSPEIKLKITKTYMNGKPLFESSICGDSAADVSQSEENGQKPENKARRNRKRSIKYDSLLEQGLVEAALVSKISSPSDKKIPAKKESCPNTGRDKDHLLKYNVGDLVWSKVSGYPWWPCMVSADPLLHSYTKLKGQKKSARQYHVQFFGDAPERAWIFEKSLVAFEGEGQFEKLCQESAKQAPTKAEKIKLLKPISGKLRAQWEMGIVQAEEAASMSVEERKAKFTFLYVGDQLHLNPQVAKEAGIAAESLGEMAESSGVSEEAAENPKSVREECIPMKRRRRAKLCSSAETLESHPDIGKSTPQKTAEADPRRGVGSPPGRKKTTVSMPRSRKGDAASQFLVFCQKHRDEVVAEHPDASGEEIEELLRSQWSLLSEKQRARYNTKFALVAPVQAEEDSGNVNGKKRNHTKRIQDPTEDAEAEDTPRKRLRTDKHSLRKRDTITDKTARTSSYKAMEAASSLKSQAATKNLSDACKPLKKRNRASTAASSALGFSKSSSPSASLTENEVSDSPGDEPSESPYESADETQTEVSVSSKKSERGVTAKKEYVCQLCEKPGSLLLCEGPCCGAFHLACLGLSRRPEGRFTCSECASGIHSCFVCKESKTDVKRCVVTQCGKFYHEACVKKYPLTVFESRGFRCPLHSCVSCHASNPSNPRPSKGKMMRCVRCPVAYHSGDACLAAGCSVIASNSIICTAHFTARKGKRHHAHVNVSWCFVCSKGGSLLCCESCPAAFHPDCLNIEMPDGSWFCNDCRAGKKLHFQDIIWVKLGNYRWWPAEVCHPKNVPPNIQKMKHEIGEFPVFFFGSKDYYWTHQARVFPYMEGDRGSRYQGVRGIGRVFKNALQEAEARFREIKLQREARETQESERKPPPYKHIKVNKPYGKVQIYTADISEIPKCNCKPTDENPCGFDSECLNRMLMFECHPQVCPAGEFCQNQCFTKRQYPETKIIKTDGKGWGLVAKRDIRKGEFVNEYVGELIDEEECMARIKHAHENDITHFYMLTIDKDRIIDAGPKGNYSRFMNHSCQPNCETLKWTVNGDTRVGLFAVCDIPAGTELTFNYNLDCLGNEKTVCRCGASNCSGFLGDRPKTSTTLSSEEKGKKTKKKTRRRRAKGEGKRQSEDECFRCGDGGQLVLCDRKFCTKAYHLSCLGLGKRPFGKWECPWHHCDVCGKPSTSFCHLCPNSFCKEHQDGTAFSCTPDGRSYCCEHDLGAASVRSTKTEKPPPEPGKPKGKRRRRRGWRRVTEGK

inhibition, inactive:
CCCC#Cc1ccc2c(c1)O[C@H](CN(C)C(=O)c1ccncc1)[C@H](C)CN([C@H](C)CO)S2(=O)=O 5.45%
Cc1noc(C)c1S(=O)(=O)Nc1ccc2c(c1)CC(=O)N([C@@H](C)CO)C[C@@H](C)[C@H](CN(C)S(=O)(=O)c1cccs1)O2 -2.26%
Cc1ccc(S(=O)(=O)Nc2ccc3c(c2)C(=O)N([C@H](C)CO)C[C@@H](C)[C@@H](CN(C)C)OCCCC[C@@H](C)O3)cc1 -3.71%
CN(C)C(=O)C[C@H]1C[C@H]2c3cc(NC(=O)Nc4ccccc4F)ccc3O[C@H]2[C@@H](CO)O1 2.09%
CC(=O)N(C)C[C@@H]1Oc2cc(-c3cccc(F)c3)ccc2S(=O)(=O)N([C@H](C)CO)C[C@H]1C -1.69%
C[C@H]1CN([C@@H](C)CO)C(=O)c2cc(-c3ccncc3)cnc2O[C@H]1CN(C)C(=O)c1cccc(F)c1 -1.28%
C[C@H]1CN([C@@H](C)CO)C(=O)c2cc(C3=CCCCC3)cnc2O[C@H]1CN(C)Cc1ccncc1 3.39%
Cc1noc(C)c1S(=O)(=O)Nc1ccc2c(c1)C(=O)N([C@H](C)CO)C[C@@H](C)[C@@H](CN(C)S(=O)(=O)c1ccc(Cl)cc1)O2 -1.25%
CC(=O)N(C)C[C@H]1Oc2ncc(C#Cc3ccc(F)cc3)cc2C(=O)N([C@H](C)CO)C[C@@H]1C 3.93%
C[C@@H]1CN([C@@H](C)CO)S(=O)(=O)c2ccc(-c3cccc(C(=O)N(C)C)c3)cc2O[C@@H]1CN(C)C 1.16%
C[C@H](CO)N1C[C@H](C)[C@@H](CN(C)C(=O)C2CC2)Oc2cc(-c3cccc(C#N)c3)ccc2S1(=O)=O -3.58%
COc1ccc(NC(=O)N(C)C[C@H]2Oc3ncc(C#C[C@@H](C)O)cc3C(=O)N([C@H](C)CO)C[C@H]2C)cc1 -13%
CCC(=O)N(C)C[C@@H]1Oc2ncc(C3=CCCC3)cc2C(=O)N([C@H](C)CO)C[C@@H]1C -1.76%
C[C@H]1CN([C@@H](C)CO)C(=O)c2cccc(NC(=O)Nc3ccc(C(F)(F)F)cc3)c2O[C@H]1CN(C)CC1CCCCC1 1.34%
CC(C)NC(=O)N(C)C[C@@H]1Oc2ncc(C#Cc3ccncc3)cc2C(=O)N([C@@H](C)CO)C[C@@H]1C 4.8%
COc1ccc(NC(=O)Nc2ccc3c(c2)[C@H]2C[C@H](CC(=O)NC4CCCC4)O[C@H](CO)[C@H]2O3)cc1 -1.24%
COc1ccc(NC(=O)Nc2ccc3c(c2)C(=O)N([C@@H](C)CO)C[C@@H](C)[C@H](CN(C)C(=O)CCC(F)(F)F)OCCCC[C@@H](C)O3)cc1 -1.97%
CCC(=O)N(C)C[C@@H]1Oc2cc(C#CCOC)ccc2S(=O)(=O)N([C@@H](C)CO)C[C@@H]1C 4.65%
C/C=C/c1cnc2c(c1)C(=O)N([C@@H](C)CO)C[C@@H](C)[C@H](CN(C)C(=O)c1cnccn1)O2 0.45%
C[C@H](O)C#Cc1ccc2c(c1)O[C@@H](CN(C)C(=O)C1CC1)[C@H](C)CN([C@H](C)CO)S2(=O)=O 3.98%
CC(C)NC(=O)N(C)C[C@H]1Oc2ncc(-c3ccc(C(=O)N(C)C)cc3)cc2C(=O)N([C@H](C)CO)C[C@H]1C 1.31%
CC(C)CC#Cc1ccc2c(c1)O[C@@H](CN(C)C(=O)c1ccccc1F)[C@H](C)CN([C@H](C)CO)S2(=O)=O -7.41%
CN1CCN(C(=O)C[C@H]2C[C@H]3c4cc(NC(=O)C5CCC5)ccc4O[C@H]3[C@H](CO)O2)CC1 5.87%
COCC(=O)N(C)C[C@@H]1Oc2cc(C3=CCCC3)ccc2S(=O)(=O)N([C@@H](C)CO)C[C@H]1C -2.03%
C[C@H](CO)N1C[C@H](C)[C@H](CN(C)C(=O)Cc2ccccn2)Oc2ncc(-c3cncnc3)cc2C1=O -7.65%
C[C@@H]1CN([C@@H](C)CO)S(=O)(=O)c2ccc(Br)cc2O[C@@H]1CN(C)C(=O)C1CCCCC1 -6.34%
C/C=C/c1ccc2c(c1)O[C@H](CN(C)C(=O)CN(C)C)[C@H](C)CN([C@@H](C)CO)S2(=O)=O 1.3%
C[C@H](O)C#Cc1cnc2c(c1)C(=O)N([C@@H](C)CO)C[C@H](C)[C@@H](CN(C)C(=O)c1ccncc1)O2 0.0295%
